# Reference: ChEMBL document CHEMBL2218924, “A broad activity screen in support of a chemogenomic map for kinase signalling research and drug discovery” (Biochem J, 2013)
# Columns and labels:
# [1] = molecular target: T1, Ephrin type-B receptor 1 (Homo sapiens) (UniProt P54762); conditions: at 10 µM
# T1 sequence (whole entry): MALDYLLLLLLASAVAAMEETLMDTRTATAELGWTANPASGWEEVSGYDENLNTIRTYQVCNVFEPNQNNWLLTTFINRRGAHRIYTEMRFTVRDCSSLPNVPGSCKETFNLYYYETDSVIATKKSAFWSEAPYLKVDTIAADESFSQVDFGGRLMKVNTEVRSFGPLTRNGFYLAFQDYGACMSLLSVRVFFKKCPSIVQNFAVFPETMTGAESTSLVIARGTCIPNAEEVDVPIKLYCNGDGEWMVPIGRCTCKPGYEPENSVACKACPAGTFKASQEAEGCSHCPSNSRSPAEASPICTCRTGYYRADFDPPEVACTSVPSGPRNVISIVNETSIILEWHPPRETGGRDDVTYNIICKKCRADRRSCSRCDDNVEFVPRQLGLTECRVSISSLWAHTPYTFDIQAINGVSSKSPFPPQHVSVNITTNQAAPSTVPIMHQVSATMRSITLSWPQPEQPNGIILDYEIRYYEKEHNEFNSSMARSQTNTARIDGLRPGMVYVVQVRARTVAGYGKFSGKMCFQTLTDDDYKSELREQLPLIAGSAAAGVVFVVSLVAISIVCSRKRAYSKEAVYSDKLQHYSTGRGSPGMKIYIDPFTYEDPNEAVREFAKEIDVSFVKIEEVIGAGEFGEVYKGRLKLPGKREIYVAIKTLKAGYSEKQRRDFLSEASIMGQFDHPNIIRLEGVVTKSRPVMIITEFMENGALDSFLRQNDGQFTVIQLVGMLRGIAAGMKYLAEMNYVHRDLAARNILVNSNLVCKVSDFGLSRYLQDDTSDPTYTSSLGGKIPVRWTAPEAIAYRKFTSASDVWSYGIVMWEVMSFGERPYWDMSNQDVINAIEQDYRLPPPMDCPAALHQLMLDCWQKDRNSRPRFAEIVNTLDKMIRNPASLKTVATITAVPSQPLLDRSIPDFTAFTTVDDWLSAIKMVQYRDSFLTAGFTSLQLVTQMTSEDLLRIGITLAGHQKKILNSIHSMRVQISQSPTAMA
# [2] = molecular target: T2, Ephrin type-B receptor 2 (Homo sapiens) (UniProt P29323); conditions: at 1 µM
# T2 sequence (whole entry): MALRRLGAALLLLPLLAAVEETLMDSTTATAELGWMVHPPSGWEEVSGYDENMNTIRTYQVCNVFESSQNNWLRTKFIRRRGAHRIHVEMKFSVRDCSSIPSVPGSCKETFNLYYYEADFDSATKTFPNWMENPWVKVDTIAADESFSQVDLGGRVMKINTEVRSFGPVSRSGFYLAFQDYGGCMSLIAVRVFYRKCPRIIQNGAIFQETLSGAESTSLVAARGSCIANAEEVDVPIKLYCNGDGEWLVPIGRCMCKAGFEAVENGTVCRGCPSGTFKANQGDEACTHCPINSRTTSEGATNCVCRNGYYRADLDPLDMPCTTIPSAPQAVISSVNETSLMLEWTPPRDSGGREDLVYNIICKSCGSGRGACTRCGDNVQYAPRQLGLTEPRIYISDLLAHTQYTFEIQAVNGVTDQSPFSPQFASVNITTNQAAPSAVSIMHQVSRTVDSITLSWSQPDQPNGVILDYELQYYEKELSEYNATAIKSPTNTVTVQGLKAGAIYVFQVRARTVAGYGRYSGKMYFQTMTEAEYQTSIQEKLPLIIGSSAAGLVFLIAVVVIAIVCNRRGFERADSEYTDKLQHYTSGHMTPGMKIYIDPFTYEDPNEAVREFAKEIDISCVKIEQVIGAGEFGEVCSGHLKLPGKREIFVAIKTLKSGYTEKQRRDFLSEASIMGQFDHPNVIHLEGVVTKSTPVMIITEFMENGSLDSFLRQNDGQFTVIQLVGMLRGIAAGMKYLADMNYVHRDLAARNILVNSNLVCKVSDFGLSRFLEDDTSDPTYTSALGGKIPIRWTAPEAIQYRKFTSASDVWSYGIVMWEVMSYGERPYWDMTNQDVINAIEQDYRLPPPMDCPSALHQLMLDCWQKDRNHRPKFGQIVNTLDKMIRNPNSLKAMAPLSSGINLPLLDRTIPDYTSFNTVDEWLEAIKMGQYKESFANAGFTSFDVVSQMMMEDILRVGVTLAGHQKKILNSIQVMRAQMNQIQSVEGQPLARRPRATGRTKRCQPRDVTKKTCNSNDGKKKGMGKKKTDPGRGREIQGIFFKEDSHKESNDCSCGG
# [3] = molecular target: T2, Ephrin type-B receptor 2 (Homo sapiens); conditions: at 10 µM
# [4] = molecular target: T3, Ephrin type-B receptor 3 (Homo sapiens) (UniProt P54753); conditions: at 1 µM
# T3 sequence (whole entry): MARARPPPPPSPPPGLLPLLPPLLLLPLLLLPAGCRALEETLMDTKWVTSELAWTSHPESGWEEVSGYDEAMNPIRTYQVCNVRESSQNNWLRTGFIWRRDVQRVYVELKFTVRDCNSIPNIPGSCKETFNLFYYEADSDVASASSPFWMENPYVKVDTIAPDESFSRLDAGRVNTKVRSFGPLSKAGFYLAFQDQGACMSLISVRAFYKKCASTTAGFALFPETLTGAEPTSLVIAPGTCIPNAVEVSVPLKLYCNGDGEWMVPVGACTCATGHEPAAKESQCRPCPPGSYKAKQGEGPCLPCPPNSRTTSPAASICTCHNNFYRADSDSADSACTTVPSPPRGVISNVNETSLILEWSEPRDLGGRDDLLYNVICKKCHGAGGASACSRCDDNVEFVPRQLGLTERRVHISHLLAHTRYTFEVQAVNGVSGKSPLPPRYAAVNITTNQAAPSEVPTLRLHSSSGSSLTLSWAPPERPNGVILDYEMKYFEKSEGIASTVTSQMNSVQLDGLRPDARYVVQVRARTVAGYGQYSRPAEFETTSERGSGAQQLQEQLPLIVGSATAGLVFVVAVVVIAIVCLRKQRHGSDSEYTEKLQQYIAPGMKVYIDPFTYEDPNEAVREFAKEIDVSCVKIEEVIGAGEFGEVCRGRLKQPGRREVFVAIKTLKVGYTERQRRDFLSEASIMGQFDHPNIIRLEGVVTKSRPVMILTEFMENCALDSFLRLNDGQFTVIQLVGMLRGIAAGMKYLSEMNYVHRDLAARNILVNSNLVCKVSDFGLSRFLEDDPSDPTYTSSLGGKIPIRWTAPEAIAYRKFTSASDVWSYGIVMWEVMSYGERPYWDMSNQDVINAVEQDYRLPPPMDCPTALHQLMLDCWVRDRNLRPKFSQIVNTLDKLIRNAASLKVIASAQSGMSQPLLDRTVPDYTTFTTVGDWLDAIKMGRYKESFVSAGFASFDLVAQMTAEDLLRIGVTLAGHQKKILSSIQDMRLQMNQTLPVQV
# [5] = molecular target: T3, Ephrin type-B receptor 3 (Homo sapiens); conditions: at 10 µM
# [6] = molecular target: T4, Ephrin type-B receptor 4 (Homo sapiens) (UniProt P54760); conditions: at 1 µM
# T4 sequence (whole entry): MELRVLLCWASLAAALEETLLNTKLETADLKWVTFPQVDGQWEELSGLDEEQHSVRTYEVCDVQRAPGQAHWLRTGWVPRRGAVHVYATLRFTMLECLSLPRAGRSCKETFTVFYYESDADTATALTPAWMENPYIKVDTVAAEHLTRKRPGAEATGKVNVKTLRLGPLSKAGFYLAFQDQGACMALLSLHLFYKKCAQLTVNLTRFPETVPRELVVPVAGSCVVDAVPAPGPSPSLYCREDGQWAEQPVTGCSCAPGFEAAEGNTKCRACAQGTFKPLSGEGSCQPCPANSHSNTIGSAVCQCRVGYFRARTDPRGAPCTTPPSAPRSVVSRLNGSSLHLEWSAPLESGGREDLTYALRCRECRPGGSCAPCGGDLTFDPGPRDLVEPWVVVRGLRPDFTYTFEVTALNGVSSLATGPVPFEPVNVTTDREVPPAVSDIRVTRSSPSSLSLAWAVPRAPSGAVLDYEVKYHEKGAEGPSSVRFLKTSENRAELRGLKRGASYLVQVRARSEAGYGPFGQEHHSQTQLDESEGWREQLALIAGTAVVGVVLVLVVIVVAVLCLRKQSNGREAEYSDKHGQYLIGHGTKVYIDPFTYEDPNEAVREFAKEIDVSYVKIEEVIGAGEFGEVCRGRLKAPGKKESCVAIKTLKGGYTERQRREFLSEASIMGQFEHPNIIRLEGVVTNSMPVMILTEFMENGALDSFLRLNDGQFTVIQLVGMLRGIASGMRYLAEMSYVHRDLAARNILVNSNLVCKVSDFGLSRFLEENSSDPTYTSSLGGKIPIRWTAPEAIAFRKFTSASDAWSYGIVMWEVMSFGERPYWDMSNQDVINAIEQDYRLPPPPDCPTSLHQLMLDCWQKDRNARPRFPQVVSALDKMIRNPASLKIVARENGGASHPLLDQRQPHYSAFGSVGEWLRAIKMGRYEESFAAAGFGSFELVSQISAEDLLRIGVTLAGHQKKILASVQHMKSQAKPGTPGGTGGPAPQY
# [7] = molecular target: T4, Ephrin type-B receptor 4 (Homo sapiens); conditions: at 10 µM
# [8] = molecular target: Receptor tyrosine-protein kinase erbB-4 (Homo sapiens) (UniProt Q15303); conditions: at 1 µM
# [9] = molecular target: Receptor tyrosine-protein kinase erbB-4 (Homo sapiens) (UniProt Q15303); conditions: at 10 µM
# [10] = molecular target: Focal adhesion kinase 1 (Homo sapiens) (UniProt Q05397); conditions: at 1 µM
# [11] = molecular target: Focal adhesion kinase 1 (Homo sapiens) (UniProt Q05397); conditions: at 10 µM
# [12] = molecular target: Fibroblast growth factor receptor 1 (Homo sapiens) (UniProt P11362); conditions: at 1 µM
# [13] = molecular target: Fibroblast growth factor receptor 1 (Homo sapiens) (UniProt P11362); conditions: at 10 µM
# [14] = molecular target: Fibroblast growth factor receptor 2 (Homo sapiens) (UniProt P21802); conditions: at 1 µM
# [15] = molecular target: Fibroblast growth factor receptor 2 (Homo sapiens) (UniProt P21802); conditions: at 10 µM
# [16] = molecular target: Fibroblast growth factor receptor 3 (Homo sapiens) (UniProt P22607); conditions: at 1 µM
# [17] = molecular target: Fibroblast growth factor receptor 3 (Homo sapiens) (UniProt P22607); conditions: at 10 µM
# [18] = molecular target: Fibroblast growth factor receptor 4 (Homo sapiens) (UniProt P22455); conditions: at 1 µM
# [19] = molecular target: Fibroblast growth factor receptor 4 (Homo sapiens) (UniProt P22455); conditions: at 10 µM
# [20] = molecular target: Tyrosine-protein kinase Fer (Homo sapiens) (UniProt P16591); conditions: at 1 µM
# Chain of Tyrosine-protein kinase Fer (Homo sapiens) (P16591 whole entry, looked up): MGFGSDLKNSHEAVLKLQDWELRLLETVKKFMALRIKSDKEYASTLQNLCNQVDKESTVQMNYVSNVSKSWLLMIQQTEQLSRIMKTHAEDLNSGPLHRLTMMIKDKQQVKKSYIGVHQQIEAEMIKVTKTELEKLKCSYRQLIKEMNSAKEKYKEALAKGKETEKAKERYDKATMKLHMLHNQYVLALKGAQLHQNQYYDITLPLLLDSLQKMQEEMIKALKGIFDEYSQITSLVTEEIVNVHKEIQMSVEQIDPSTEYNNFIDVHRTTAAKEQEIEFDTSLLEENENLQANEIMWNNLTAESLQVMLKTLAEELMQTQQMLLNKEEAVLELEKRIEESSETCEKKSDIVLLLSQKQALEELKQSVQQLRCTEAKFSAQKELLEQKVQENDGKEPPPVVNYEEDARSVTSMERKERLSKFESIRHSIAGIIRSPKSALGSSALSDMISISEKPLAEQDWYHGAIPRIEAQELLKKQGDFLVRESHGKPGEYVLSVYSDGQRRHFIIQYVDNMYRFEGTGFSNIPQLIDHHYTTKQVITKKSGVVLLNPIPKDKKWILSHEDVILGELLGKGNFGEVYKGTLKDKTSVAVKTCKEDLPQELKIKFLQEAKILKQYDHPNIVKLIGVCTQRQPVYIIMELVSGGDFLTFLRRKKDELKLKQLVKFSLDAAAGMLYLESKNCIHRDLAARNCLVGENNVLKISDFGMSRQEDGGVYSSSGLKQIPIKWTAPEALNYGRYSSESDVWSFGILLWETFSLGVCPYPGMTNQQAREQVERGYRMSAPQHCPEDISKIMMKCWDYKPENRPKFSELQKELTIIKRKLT
# Chain of Focal adhesion kinase 1 (Homo sapiens) (Q05397 2-1052 limits assumed): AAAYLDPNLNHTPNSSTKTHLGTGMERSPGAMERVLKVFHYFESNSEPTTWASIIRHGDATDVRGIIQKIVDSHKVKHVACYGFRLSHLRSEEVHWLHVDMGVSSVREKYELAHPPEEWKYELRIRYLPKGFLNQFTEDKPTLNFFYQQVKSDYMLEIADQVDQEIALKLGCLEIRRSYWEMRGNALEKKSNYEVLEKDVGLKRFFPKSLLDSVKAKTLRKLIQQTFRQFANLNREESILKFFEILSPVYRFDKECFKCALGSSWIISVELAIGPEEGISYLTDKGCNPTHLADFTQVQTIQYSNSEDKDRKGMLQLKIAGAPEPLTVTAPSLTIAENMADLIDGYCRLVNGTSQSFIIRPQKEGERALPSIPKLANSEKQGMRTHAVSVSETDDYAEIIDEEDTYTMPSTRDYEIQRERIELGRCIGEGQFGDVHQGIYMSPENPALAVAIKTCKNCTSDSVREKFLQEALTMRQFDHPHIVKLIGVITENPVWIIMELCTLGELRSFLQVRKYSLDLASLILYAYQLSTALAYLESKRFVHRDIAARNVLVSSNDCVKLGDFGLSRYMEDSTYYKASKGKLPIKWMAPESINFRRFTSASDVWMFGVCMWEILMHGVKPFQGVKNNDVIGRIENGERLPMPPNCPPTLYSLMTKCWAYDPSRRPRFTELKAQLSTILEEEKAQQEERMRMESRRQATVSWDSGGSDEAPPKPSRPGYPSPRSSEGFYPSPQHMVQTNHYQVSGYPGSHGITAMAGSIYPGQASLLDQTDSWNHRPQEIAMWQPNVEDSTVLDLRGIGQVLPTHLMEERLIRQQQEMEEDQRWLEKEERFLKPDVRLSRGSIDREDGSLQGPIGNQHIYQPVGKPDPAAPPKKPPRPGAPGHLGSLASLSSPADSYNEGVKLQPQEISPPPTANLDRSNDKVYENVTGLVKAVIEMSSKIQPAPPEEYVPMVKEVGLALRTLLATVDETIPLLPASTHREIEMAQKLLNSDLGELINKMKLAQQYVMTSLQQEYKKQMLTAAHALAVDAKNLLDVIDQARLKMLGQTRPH
# Chain of Fibroblast growth factor receptor 1 (Homo sapiens) (P11362 22-822 limits assumed): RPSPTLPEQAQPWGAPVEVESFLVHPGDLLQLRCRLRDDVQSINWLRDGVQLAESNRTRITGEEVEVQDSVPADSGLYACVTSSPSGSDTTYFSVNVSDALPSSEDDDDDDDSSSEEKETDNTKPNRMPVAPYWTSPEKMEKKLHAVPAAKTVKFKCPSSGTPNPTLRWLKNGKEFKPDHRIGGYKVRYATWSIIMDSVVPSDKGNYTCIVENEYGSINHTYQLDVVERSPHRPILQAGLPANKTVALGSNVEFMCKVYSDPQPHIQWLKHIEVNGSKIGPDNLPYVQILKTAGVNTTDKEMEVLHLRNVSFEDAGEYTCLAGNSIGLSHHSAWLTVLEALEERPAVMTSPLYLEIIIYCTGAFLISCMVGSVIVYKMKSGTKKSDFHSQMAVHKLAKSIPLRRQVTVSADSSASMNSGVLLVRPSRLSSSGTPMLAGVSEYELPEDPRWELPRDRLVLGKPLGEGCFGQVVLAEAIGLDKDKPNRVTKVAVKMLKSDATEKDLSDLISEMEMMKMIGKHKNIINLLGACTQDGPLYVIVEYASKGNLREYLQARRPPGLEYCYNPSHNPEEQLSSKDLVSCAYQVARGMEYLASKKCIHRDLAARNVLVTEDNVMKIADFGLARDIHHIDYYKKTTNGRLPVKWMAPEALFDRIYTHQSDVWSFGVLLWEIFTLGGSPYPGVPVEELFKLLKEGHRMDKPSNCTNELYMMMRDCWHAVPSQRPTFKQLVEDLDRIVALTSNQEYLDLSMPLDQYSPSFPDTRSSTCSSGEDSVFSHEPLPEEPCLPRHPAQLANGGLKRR
# Chain of Fibroblast growth factor receptor 4 (Homo sapiens) (P22455 22-802 limits assumed): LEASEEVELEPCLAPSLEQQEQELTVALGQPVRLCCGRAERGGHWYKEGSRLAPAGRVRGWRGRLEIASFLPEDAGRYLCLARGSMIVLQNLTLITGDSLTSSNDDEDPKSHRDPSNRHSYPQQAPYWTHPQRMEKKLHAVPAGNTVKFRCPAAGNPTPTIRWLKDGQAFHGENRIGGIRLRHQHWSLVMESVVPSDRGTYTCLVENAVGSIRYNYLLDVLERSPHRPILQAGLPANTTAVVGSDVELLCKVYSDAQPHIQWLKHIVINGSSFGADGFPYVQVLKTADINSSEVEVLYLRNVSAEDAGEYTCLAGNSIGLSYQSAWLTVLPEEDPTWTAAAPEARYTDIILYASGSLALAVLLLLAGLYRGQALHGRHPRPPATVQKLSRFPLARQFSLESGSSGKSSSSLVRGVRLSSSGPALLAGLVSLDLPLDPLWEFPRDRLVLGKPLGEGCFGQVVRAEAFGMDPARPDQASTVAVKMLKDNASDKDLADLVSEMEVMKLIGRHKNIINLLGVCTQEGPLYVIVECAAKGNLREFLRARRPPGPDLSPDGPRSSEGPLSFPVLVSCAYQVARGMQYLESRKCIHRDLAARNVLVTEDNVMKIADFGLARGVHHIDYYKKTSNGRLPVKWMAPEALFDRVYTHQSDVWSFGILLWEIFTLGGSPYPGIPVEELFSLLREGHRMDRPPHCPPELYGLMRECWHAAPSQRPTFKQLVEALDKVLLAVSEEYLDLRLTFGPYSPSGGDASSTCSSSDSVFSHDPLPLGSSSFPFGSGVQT
# Chain of Receptor tyrosine-protein kinase erbB-4 (Homo sapiens) (Q15303 whole entry): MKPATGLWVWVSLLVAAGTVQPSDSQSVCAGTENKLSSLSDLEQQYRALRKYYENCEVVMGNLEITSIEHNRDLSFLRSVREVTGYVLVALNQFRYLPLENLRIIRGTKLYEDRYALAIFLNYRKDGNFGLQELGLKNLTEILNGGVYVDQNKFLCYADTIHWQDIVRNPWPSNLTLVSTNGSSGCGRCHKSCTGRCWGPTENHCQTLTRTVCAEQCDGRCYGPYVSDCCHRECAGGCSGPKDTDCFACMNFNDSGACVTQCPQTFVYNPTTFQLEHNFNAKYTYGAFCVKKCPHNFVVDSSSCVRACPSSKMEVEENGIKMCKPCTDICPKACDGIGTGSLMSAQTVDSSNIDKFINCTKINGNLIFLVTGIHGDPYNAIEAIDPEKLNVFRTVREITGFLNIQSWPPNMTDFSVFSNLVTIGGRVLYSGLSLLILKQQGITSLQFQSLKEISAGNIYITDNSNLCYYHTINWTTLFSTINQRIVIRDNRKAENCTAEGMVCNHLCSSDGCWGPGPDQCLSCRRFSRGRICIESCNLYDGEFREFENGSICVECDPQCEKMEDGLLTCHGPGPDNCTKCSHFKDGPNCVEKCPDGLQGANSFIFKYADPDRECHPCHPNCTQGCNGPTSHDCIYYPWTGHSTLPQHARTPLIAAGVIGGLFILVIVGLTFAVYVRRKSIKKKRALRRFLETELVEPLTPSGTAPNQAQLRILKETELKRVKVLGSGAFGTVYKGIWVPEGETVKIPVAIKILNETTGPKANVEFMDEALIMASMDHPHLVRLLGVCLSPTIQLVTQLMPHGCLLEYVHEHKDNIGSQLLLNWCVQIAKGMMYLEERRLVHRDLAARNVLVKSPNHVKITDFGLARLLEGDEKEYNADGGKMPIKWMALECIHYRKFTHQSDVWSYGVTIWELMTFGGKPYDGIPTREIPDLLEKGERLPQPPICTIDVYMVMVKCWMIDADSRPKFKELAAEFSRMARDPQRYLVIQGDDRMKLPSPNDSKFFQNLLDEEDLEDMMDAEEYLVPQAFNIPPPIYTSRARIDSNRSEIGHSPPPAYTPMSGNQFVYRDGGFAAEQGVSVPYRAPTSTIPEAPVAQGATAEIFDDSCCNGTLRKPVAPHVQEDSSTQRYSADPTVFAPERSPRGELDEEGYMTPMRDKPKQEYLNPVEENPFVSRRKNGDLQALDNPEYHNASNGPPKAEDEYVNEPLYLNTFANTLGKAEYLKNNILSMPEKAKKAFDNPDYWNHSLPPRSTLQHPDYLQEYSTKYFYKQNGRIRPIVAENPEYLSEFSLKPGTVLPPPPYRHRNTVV
SMILES,residual activity [1] [%],residual activity [2] [%],residual activity [3] [%],residual activity [4],residual activity [5] [%],residual activity [6] [%],residual activity [7] [%],residual activity [8] [%],residual activity [9] [%],residual activity [10] [%],residual activity [11] [%],residual activity [12] [%],residual activity [13] [%],residual activity [14] [%],residual activity [15] [%],residual activity [16] [%],residual activity [17] [%],residual activity [18] [%],residual activity [19] [%],residual activity [20] [%]
COc1ccc(C(=O)Nc2sc3c(c2C(N)=O)CCCC3)cc1OC,100,122,110,110% (inactive),122,98,120,87,97,119,78,87,118,86,99,104,109,107,99,108
O=C1NC(=O)/C(=C\c2ccc3nccnc3c2)S1,96,98,119,113% (inactive),104,95,111,88,92,90,83,113,91,98,101,96,104,119,88,110
CN(C)CCCn1cc(C2=C(c3c[nH]c4ccccc34)C(=O)NC2=O)c2ccccc21,59,119,113,108% (inactive),110,124,118,113,86,133,37,50,3,88,33,–,29,121,70,113
C[C@@H](N)[C@H]1CC[C@H](C(=O)Nc2ccncc2)CC1,99,90,92,111% (inactive),110,108,102,109,113,104,96,95,98,102,82,–,93,100,103,100
c1ccc(-c2n[nH]c3c2oc2ccccc23)cc1,90,–,–,93% (inactive),100,100,116,90,–,122,76,90,36,–,52,98,59,–,–,–
N#CCCc1ccc2c(c1)-c1[nH]c3ccc([N+](=O)[O-])cc3c1CC(=O)N2,74,–,67,–,–,–,77,–,76,50,22,47,17,–,48,–,–,–,–,–
O=c1c2ccccc2[nH]c(=S)n1CCN1CCC(=C(c2ccc(F)cc2)c2ccc(F)cc2)CC1,90,–,–,112% (inactive),107,99,121,102,66,135,81,83,49,119,62,123,78,–,81,109
Nc1nc(Nc2ccc(S(N)(=O)=O)cc2)nn1C(=S)Nc1c(F)cccc1F,-1,–,–,–,–,30,4,105,96,20,-1,1,-1,1,-1,3,0,71,23,23
CC(=O)c1ccc(N2CCOCC2)cc1O,101,–,106,105% (inactive),107,–,–,93,107,–,94,97,–,–,–,98,128,–,–,–
O=C(Nc1cccc(Nc2nccc(Nc3cccc(C(F)(F)F)c3)n2)c1)C1CC1,7,93,26,106% (inactive),113,109,10,98,96,51,10,69,8,99,37,83,91,108,63,124
c1ccc2c(-c3ccncc3)c[nH]c2c1,110,108,111,106% (inactive),112,111,108,88,–,–,65,–,90,111,87,–,–,112,94,109
CCN(CC)C(=O)c1ccc(Nc2nc(OCC3CCCCC3)c3nc[nH]c3n2)cc1,4,103,32,102% (inactive),52,72,12,74,34,72,12,40,2,56,9,49,4,–,–,53
COc1cc2ncc(-c3ccccc3)nc2cc1OC,–,–,–,132% (inactive),90,125,123,88,85,139,95,–,–,100,93,–,–,–,–,–
Cn1nc2c3c(cccc31)C(=O)c1ccccc1-2,77,108,109,104% (inactive),–,87,83,93,90,95,65,110,66,103,76,112,77,90,88,87
